Results published in publication PMC4336329 (PLoS ONE, 2015).
Hit rate of the full screen: of about 310,000 compounds, about 2,200 (0.71%) showed an effect of 50% or more. Effects have a minus sign here. Many of the other results were omitted from the sample, so strong results are more common in it than they were.

The compounds below were run against human ether-à-go-go-related gene (hERG) potassium channel (human, UniProt Q12809) (assay: primary screen, population patch clamp on CHO cells stably expressing hERG; higher = less effect of the substance).
Chain of human ether-à-go-go-related gene (hERG) potassium channel (Q12809 whole entry, looked up): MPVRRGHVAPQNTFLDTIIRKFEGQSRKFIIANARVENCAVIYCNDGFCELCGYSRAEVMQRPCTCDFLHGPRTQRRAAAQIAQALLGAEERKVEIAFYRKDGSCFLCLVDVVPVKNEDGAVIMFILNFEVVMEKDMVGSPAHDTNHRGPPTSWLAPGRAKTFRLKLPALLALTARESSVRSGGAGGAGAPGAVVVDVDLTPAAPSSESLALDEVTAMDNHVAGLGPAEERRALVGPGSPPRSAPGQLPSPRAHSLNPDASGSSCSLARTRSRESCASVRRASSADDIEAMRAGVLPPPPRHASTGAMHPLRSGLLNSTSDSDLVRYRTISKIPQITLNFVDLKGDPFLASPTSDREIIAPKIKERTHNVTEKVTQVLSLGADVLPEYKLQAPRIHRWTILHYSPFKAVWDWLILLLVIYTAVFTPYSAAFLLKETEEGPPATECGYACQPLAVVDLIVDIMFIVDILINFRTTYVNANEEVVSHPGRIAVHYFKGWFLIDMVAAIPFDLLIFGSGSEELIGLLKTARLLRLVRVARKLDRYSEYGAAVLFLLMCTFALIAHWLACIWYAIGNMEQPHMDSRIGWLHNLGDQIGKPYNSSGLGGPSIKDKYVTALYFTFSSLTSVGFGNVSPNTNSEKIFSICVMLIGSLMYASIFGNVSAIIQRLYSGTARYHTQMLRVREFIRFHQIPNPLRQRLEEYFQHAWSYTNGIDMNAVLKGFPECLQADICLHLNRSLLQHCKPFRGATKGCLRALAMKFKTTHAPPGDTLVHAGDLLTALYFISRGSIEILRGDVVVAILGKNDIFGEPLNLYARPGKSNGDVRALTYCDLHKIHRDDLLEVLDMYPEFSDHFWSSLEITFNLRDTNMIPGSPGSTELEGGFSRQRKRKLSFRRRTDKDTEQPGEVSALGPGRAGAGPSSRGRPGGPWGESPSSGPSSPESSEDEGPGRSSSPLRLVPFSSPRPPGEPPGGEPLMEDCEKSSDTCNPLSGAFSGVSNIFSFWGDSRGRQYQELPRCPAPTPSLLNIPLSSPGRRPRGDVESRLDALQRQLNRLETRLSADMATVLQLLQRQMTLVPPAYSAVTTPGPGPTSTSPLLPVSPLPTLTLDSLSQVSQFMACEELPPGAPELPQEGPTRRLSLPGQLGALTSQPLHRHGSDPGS

| Compound | hERG current change (%, negative = inhibition) at 1uM [%] |
| --- | --- |
| CCc1oc(C(=O)O)cc1COC | -4.45 |
| CCC(=O)c1ccc(N2CCN(C(=O)COc3ccc(F)cc3)CC2)c(F)c1 | -71.3 |
| Cc1ccccc1NC(=O)N1CCC(C(=O)c2ccc(F)cc2)CC1 | 17.6 |
| CCC(=O)/C=C1/Sc2ccccc2N1CC | 10.1 |
| CC1CCN(CCOc2ccccc2-c2ccccc2)CC1.O=C(O)C(=O)O | -8.4 |
| O=C(c1sc2cccc(F)c2c1Cl)N1CCN(c2ncccn2)CC1 | -65.4 |
| CN(C)S(=O)(=O)N1CCC(Oc2cccc(C(=O)NC3CCCCC3)c2)CC1 | 2.87 |
| Cc1cc(N2C(=O)C(O)=C(C(=O)c3cc4ccccc4o3)C2c2ccc(Cl)cc2)no1 (stereo not drawn) | 1.55 |
| C=CCOc1ccccc1CN1CCC(Cc2ccccc2)CC1 | -51.6 |
| Cc1ccc(C2=N/C(=C\c3cccnc3)C(=O)O2)cc1 | 3.52 |
| COC(=O)CCNC(=O)Cc1c(C)n(C(=O)c2ccc(Cl)cc2)c2ccc(OC)cc12 | 8.1 |
| c1ccc2c(N3CCCCC3)nc(N3CCCC3)nc2c1 | -64.6 |
| Cc1cccc2c1-c1sc(C(=O)NCCCN3CCCC(C)C3)cc1CO2 (stereo not drawn) | 16.2 |
| CC(C)Cc1ccc(CN2CCC(n3nccc3NC(=O)C3CCCC3)CC2)cc1 | -16.9 |
| Cc1ccc(C(C)C)c(OCC(=O)N2CCN(c3ncccn3)CC2)c1 | 10 |
| C#CCSc1nc(N)c2c(n1)OC(N)=C(C#N)C2c1cccnc1 (stereo not drawn) | 4.59 |
| C/C(=N\NC(=O)CN1CCN(S(=O)(=O)c2ccc(C)cc2)CC1)c1ccncc1 | -77.6 |
| COCC(=O)Nc1c(C(=O)N2CCCC2)oc2ccccc12 | 8.9 |
| CC(=O)c1ccc2c(c1)OCCOCCOCCOCCOCCO2 | -11.8 |
| CN(CCCNC(=O)c1cccn2c(=O)c3ccccc3nc12)Cc1ccccc1 | -75.3 |
| COc1cc(C(C)=O)ccc1OCCCN1CCC(Cc2ccccc2)CC1.O=C(O)C(=O)O | -82.8 |
| Clc1ccc2[nH]c3c(NCC4CCCO4)ncnc3c2c1 (stereo not drawn) | -3.05 |

| Compound | hERG current change (%, negative = inhibition) at 1uM [%] |
| --- | --- |
| Cc1ccc2cc(CN(CC3CCCO3)C(=S)Nc3ccccc3)c(=O)[nH]c2c1C (stereo not drawn) | 13.3 |
| CCOC(=O)/C=C/C(=O)Nc1ccc(S(=O)(=O)Nc2cc(C)on2)cc1 | 10.3 |
| Cl.O=C1Cc2ccccc2Sc2cc(OCCCN3CCCCC3)ccc21 | -29.1 |
| COc1ccc(OCc2nnc(SCc3ccc(C(=O)O)cc3)o2)cc1 | 16.6 |
| COc1ccc(O)c(CN2CCN(CCCc3ccccc3)C(CCO)C2)c1 (stereo not drawn) | -21.7 |
| Cc1ccc(S(=O)(=O)Nc2ccc(-c3ccc4nncn4n3)cc2)cc1 | 24.9 |
| CC(C)c1ccc(/C=C(\NC(=O)c2ccccc2)C(=O)NCCCN2CCOCC2)cc1 | -35.8 |
| Clc1ccc(C[n+]2cc(-c3ccccc3)n3c2CCC3)cc1.[Cl-] | 7.34 |
| CN(C)CCN(Cc1ccc(Cl)cc1)c1ccccn1.Cl | -57.1 |
| O=C1NC2(CCCCC2)C(=O)N1Cc1cc(=O)n2ccsc2n1 | 6.06 |
| CN(C)c1cccc(/C=C(\C#N)c2ccccc2)c1 | 14.2 |
| CCCCN1C2CCCC1CC(NC(=O)c1cccc(Cl)c1)C2 (stereo not drawn) | -63 |
| FC(F)(F)c1ccc(-c2n[nH]c(=S)o2)nc1 | 9.8 |
| O=C(O)C(=O)O.c1ccc(-c2ccccc2OCCCN2CCCCCC2)cc1 | -52.7 |
| COc1ccc(CN2CCCC(C(=O)c3ccc(SC)cc3)C2)cc1Cn1cccn1 (stereo not drawn) | -68.5 |
| CC(C)Oc1ccc(CNC(=O)C2CCN(C(=O)N3CCOc4ccccc43)CC2)cc1 | 6.25 |
| Cc1ccc(-c2cc(C(=O)N3CCN(C4CCS(=O)(=O)C4)CC3)c3ccccc3n2)cc1 (stereo not drawn) | -3.04 |
| CCN(C(=O)CSc1nc2cc(Cl)ccc2c(=O)n1Cc1ccco1)C1CCS(=O)(=O)C1 (stereo not drawn) | -70.2 |
| O=C(NCCCN1CCOCC1)/C(=C/c1ccc(F)cc1)NC(=O)c1ccccc1 | -46.5 |
| O=C(NCc1ccco1)C(NS(=O)(=O)c1cccc2nsnc12)c1ccccc1 (stereo not drawn) | 7.81 |
| O=C(Cc1ccc(F)cc1)Nc1c(C(=O)N2CCN(c3ncccn3)CC2)oc2ccccc12 | -8.61 |
| Br.CCCCCCCCCCn1c2c(c(=N)c3c1CCC3)CCC2 | -71.7 |

| Compound | hERG current change (%, negative = inhibition) at 1uM [%] |
| --- | --- |
| O=c1[nH]c(CN2CCN(S(=O)(=O)/C=C/c3ccccc3)CC2)nc2cc(Cl)ccc12 | -21.4 |
| CCOC(=O)N1CCN(S(=O)(=O)c2ccc(C(=O)Nc3nnc(C)o3)cc2)CC1 | 7.3 |
| Cc1ccc(S(=O)(=O)N2CCN(c3ccccc3)CC2)cc1C(N)=O | -52 |
| COc1ccccc1C(=O)Nc1ccnn1C1CCN(CCCC2CCCC2)CC1 | -93.2 |
| O=C(NCCc1nc2ccccc2[nH]1)/C(=C/c1ccc2c(c1)OCO2)NC(=O)c1ccccc1Cl | -49.9 |
| O=C(Cn1c(C(=O)N2CCN(C3CCCCC3)CC2)cc2sccc21)c1ccccc1 | -47.5 |
| O=C(c1nc2ccccn2c1CN1CCN(c2ccccc2O)CC1)N1CCCC1 | 26 |
| CC(=O)Nc1ccc(NC(=O)C2CCN(C(=O)c3ccc([N+](=O)[O-])cc3)CC2)cc1 | 22.3 |
| CC(C)C(=O)Nc1ccc(NC(=O)c2ccccn2)cn1 | 12.6 |
| CC1CN(C(=O)c2c([N+](=O)[O-])cnn2C)CC(C)O1 (stereo not drawn) | 1.78 |
| Cc1cc(CSc2ccccc2C(=O)O)on1 | 11.6 |
| COCCn1c(SCC(=O)Nc2ccc(OC)cc2)nnc1-c1ccoc1C | 12.2 |
| O=C(/C=C/c1ccc(Cl)cc1)N1CCN(Cc2ccccc2)CC1 | -12.8 |
| Cc1ccc(C23CC4CC(CC(C(=O)OCC(=O)NC5CCS(=O)(=O)C5)(C4)C2)C3)cc1 (stereo not drawn) | 1.74 |
| COc1ccc(C(CNC(=O)COc2ccccc2)N2CCCCC2)cc1 (stereo not drawn) | -4.21 |
| CC(C)CC(=O)C1CCCN(C(=O)c2ccc3oc(Cc4ccccc4)nc3c2)C1 (stereo not drawn) | 11.9 |
| Cc1cc2cc(C(c3nnnn3Cc3ccco3)N3CCCCC3)c(=O)[nH]c2cc1C (stereo not drawn) | 6.29 |
| COCCOC(=O)c1c(NC(=O)CNc2ccc(C)c(F)c2)sc(C(N)=O)c1C | 11 |
| CCCn1c2ccccc2c2cnn(CC(=O)NCCN(C)C)c(=O)c21 | -12.5 |
| Cc1c(CN(C)C)c2c(n1C)C(=O)c1ccc(Br)cc1-2.Cl | -2.4 |
| O=C(CN1CCCC1=O)NCCc1ccccc1 | 8.88 |
| COc1ccc(-n2c(-c3ccccc3)c[n+]3c2CCC3)cc1.[Br-] | 6.43 |

| Compound | hERG current change (%, negative = inhibition) at 1uM [%] |
| --- | --- |
| CSCCC(=O)N1CCC(n2nccc2NC(=O)CCc2ccccc2)CC1 | 5.02 |
| O=C(CN1CCC(Cc2ccccc2)CC1)N1CCc2ccccc2C1 | -62.2 |
| Cc1cccc(C(=O)O/N=C(\N)CS(=O)(=O)c2ccccc2)c1 | 5.74 |
| Cc1oc(-c2cccc(Cl)c2)nc1CN1CCC(C(=O)NCC2CCCO2)CC1 (stereo not drawn) | -31.8 |
| O=C(CCN1CCOCC1)NCC(=O)Nc1ccc(Br)cc1C(=O)c1ccccc1 | -17.6 |
| COc1ccc(C(=O)N/N=C/c2ccc(OC)c(CN3CCN(c4ccc(F)cc4)CC3)c2)cc1 | -83.5 |
| O=C(c1cc(-c2ccc(O)cc2)on1)N1CCCc2ccccc21 | 8.9 |
| Br.CC(C)(C)C(=O)CN1C2=NCCN2c2ccccc21 | 2.72 |
| Cc1c(CC(=O)O)c(=O)oc2c(C)c3occ(-c4ccccc4)c3cc12 | 19.9 |
| CCN(C(=O)c1cc2c(=O)n3ccccc3nc2n1CCCOC)C1CCCCC1 | 2.38 |
| O=c1cc(-c2ccccc2F)oc2ccccc12 | 2.56 |
| O=C(CCC(=O)c1cccs1)OCc1nc2ccccc2s1 | 12.6 |
| C[C@H](NC(=O)N1CCn2c1nc1ccccc12)C(=O)NCCc1ccccc1 | 17.4 |
| CCCCCNC(=O)[C@@H]1CSC2c3ccccc3C(=O)N21 (stereo partly drawn) | 14 |
| CCN1CCc2nc3ccccc3c(C(=O)Nc3ccc(C#N)cc3)c2C1 | -65.8 |
| C=CCOn1c(C)c(C(C)=O)c2c3nonc3ccc21 | 13.1 |
| CC[C@]12CCCN3CCc4c(n(c5ccccc45)[C@](O)(C(=O)OC)C1)[C@@H]32 | -69.4 |
| O=[N+]([O-])/C=C/c1c(OCc2ccccc2)ccc2ccccc12 | -3.83 |
| COC(=O)c1[nH]c2ccc(Br)cc2c1NC(=O)CN1CCN(C2CCCCC2)CC1 | -85.1 |
| O=C(O)c1cccc(NC(=S)NC(=O)c2cncc(Br)c2)c1 | 8.81 |
| COc1ccc(O)c(CN2CCC(n3nccc3NC(=O)C3CCCC3)CC2)c1 | -28.4 |
